Measured values reported in PubChem BioAssay AID2018 (Sanford-Burnham Center for Chemical Genomics, 2009).
Hit rate of the full screen: of about 1,200 compounds, about 600 (50%) were called active. No stated cut-off is given here; in the data, active means inhibition above about 42%; inactive means the rest. The set was probably picked from earlier hits. The list shows a part of the results. Potency and affinity values are given separately.

Target: SUMO-conjugating enzyme UBC9 (Homo sapiens) (UniProt P63279)
Sequence (P63279 whole entry, looked up): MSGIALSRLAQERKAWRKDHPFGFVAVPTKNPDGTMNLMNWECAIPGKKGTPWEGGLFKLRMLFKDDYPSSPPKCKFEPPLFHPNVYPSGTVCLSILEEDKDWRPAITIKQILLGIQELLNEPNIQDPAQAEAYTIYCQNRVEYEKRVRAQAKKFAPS
Experiment: SUMOylation inhibitor hit validation, confirmation, SUMOylation inhibitor project, biochemical, AlphaScreen (AID 2018)
Conditions: AlphaScreen in vitro SUMOylation assay; at 35 µM; hits give high values

Compound	inhibition
Nc1ccc2c(c1)C/C(=C/c1ccco1)C2=O	13.8% (inactive)
CC(C)(C)c1cc[n+](C2=C([O-])c3ccccc3C(=O)/C2=N\S(=O)(=O)c2cccs2)cc1	90.8% (active)
Cc1ccccc1N=Cc1cc2c(cc1[N+](=O)[O-])OCO2	43.9% (active)
Cc1ccc(C)c(NC(=S)Nc2cccc3cnccc23)c1	16.2% (inactive)
O=C(CSc1ccc(Br)c2cccc(Cl)c12)Nc1ccc(S(=O)(=O)Nc2nccs2)cc1	101% (active)
COc1ccc(-n2c3nc4ccccc4nc3c3c(=N)oc(C)nc32)cc1	64% (active)
S=c1[nH]nc(-c2cc(-c3ccco3)[nH]n2)n1-c1ccccc1Cl	96.5% (active)
C=CCNC(=O)c1c(N)n(-c2cccc(S(N)(=O)=O)c2)c2nc3ccccc3nc12	2% (inactive)
COc1ccc(S(=O)(=O)C(C#N)c2nc3ccccc3nc2N2CCCC(C)C2)cc1 (centres undefined)	49.9% (active)
Cc1[nH][nH]c(=O)c1C(c1ccc(-c2ccc(Cl)c(C(=O)O)c2)o1)c1c(C)[nH][nH]c1=O	73.1% (active)
O=c1c(-c2ccccc2)coc2c(CN3CCCC3)c(O)ccc12	-8% (inactive)
Cc1cccc2nc(-c3ccco3)c(Nc3ccc4c(c3)OCO4)n12	19.8% (inactive)
O=C1C(Cl)=C(N2CCN(c3ccccc3[N+](=O)[O-])CC2)C(=O)c2ccccc21	101% (active)
N#Cc1c(N2CCN(c3ccc(F)cc3)CC2)nc(N)c2c(N)nc3c(c12)CC(=O)N3C1CC1	37.6% (inactive)
Cc1[nH][nH]c(=O)c1C(c1ccc(-c2ccc(F)cc2)o1)c1c(C)[nH][nH]c1=O	59.6% (active)
COCCNC(=S)Nc1cccc2cnccc12	-7.2% (inactive)
CN1c2ccccc2C(C)(C)C12C=Nc1c(cc(N3CCOCC3)c3ccccc13)O2 (centres undefined)	45.2% (active)
CCOC(=O)COc1nc(-c2ccco2)cc(-c2ccco2)c1C#N	-28.4% (inactive)
Cc1ccc(S(=O)(=O)c2c(N)n(/N=C/c3ccco3)c3nc4ccccc4nc23)cc1C	26.1% (inactive)
O=c1c(=Nc2ccccc2O)c(=O)c2ccccc12	9.9% (inactive)
COC(=O)Cn1c2ccc(C)cc2c2nc(C)sc21	30.1% (inactive)
COc1ccc2c(c1)Cc1sc(NC(C)=O)nc1-2	41.3% (inactive)

Compound	inhibition
O=C(Cc1cc(=O)oc2cc(O)ccc12)NCC1CCC(C(=O)O)CC1 (centres undefined)	6% (inactive)
Cc1ccc(Nc2nc(=O)c3cc([N+](=O)[O-])ccc3s2)cc1	24.2% (inactive)
CC(=O)c1sc2nc(-c3ccco3)ccc2c1N	40% (inactive)
Cc1cccc(NC2=C(NCCO)C(=O)c3ccccc3C2=O)c1	82% (active)
O=C(NC1(O)C(=O)c2ccccc2C1=O)c1c(Cl)cccc1Cl	101% (active)
N#CC(c1nc2ccccc2nc1N1CCCC1)S(=O)(=O)c1ccccc1 (centres undefined)	66.7% (active)
NCCc1ccc(O)c(O)c1	-6.3% (inactive)
COc1ccc(/C=C/c2cc(C(=O)O)c3ccccc3n2)cc1	21.4% (inactive)
CC(C)N(C(=O)Nc1ccc2nccnc2c1)C(C)C	44.2% (active)
C/C(=C\C(=S)Nc1ccccc1)Nc1cccc2ccccc12	29.8% (inactive)
CN(C)/C=N/c1nc2nccc(-c3ccc(F)cc3)n2n1	1.6% (inactive)
O=C(CN1C(=O)CSC1=O)Nc1ccc(C(=O)O)cc1	-7.6% (inactive)
N#Cc1c(N)n(CCNC(=O)c2ccccc2)c2nc3ccccc3nc12	29.4% (inactive)
C[n+]1cccc2ccc3c(c21)OC(N)=C(C#N)C3c1ccccc1 (centres undefined)	-6.6% (inactive)
O=[N+]([O-])c1c(NCc2ccccc2)cc(N2CCc3ccccc3C2)c2nonc12	38.5% (inactive)
Oc1ccc(N=Cc2ccc(-c3cccs3)s2)cc1	52.6% (active)
Cc1[nH]n(-c2ccccc2)c(=O)c1C(c1cccc([N+](=O)[O-])c1)c1c(C)[nH]n(-c2ccccc2)c1=O	79.1% (active)
Oc1ccc(NCc2cccc(OCc3ccccc3)c2)cc1	81.1% (active)
CN(Cc1ccco1)C(=O)c1cc2c(s1)-c1ccc(Cl)cc1S(=O)(=O)C2	11.3% (inactive)
COc1ccc(C2C3=C(CCCC3=O)Nc3c(-c4ccccc4)c(C)nn32)cc1 (centres undefined)	4.2% (inactive)
O=C(O)/C=C/c1cn(-c2ccccc2)nc1-c1cc2ccccc2o1	10.4% (inactive)
CN(C)c1cccc2cccc(N(C)C)c12	3.1% (inactive)

Compound	inhibition
CC(=O)NC1C(=O)N(CCN2CCOCC2)c2ccc(Br)cc21 (centres undefined)	99% (active)
CCOCCCNC1=C(Cl)C(=O)c2ccccc2C1=O	90.1% (active)
N#CC1=C(N)N2C(=C(C#N)C1c1ccc(Br)cc1)Nc1ccccc12 (centres undefined)	20.4% (inactive)
O=C(O)CCCN1C(=O)/C(=C/c2cn(-c3ccccc3)nc2-c2cccs2)SC1=S	76% (active)
NC(=O)C1CCN(C2=C(NS(=O)(=O)c3ccc(Cl)cc3)C(=O)c3ccccc3C2=O)CC1	87.2% (active)
CCCCCCC(C)OC(=O)c1ccccc1C(=O)O (centres undefined)	10.7% (inactive)
COc1ccc(C(=O)N2CCC(O)(c3ccc(F)cc3)CC2)cc1OC	-18.3% (inactive)
Cc1c(C(=O)O)cccc1-c1ccc(/C=C2\SC(=O)NC2=O)o1	48.8% (active)
NS(=O)(=O)c1ccc(-c2ccc(/C=C3\NC(=S)NC3=O)o2)cc1	70.9% (active)
COc1ccc(N2C(=O)[C@@H]3[C@H](C2=O)[C@H]2c4ccccc4C=CN2[C@@H]3C(C)=O)cc1	53.6% (active)
Nc1ccc(N2CCCCC2)c2nonc12	78.2% (active)
CC1CCCN(C2=C(NS(=O)(=O)c3ccc(Br)cc3)C(=O)c3ccccc3C2=O)C1 (centres undefined)	55.3% (active)
Cn1nccc1NC(=O)Nc1cccc(Br)c1	-0.2% (inactive)
COCCN=c1scc(-c2ccco2)n1/N=C/c1ccc(O)c(O)c1O	82.6% (active)
CCOc1ccc(N2C(=O)c3ccc(C(=O)OCC(=O)N(CC)C4CCS(=O)(=O)C4)cc3C2=O)cc1 (centres undefined)	42.4% (active)
Cc1cccc(NC(=O)CC2Nc3cccc4cccc(c34)NC2=O)c1 (centres undefined)	28.8% (inactive)
CCCN(CC1CC1)c1nc(N)c2c(N)nc(OC)cc2c1C#N	16.9% (inactive)
COc1ccc2nc3ccccc3nc2c1N	66.5% (active)
Cc1c(N2C(=O)c3ccc4c5c(ccc(c35)C2=O)CC4)c(=O)n(-c2ccccc2)n1C	93.9% (active)
COc1ccc(/C=N/N=C2/CC(C)(C)Cc3n[nH]c(=O)cc32)cc1	26.2% (inactive)
